High-throughput results from PubChem BioAssay.
An excerpt weighted towards active compounds, which were near 4.7% of everything screened.
TROY NFkB inh – TROY signaling inhibition; Q293 LMP1-TROYcd NF-kB luciferase reporter, 4 h; inhibition, % at 10 µM; 0.98% of 360,000 active;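 active = compounds whose plate-normalised and pattern-corrected inhibition of the luciferase reporter signal at the single screening dose is 50% or more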
HSF1 inhib – HSF1 inhibition; activity change, negative = inhibition, % at 7.5 µM (by protocol); NIH3T3-HGL HSE-luciferase, MG132-induced, luminescence 8 h; stronger effect = lower value; 0.77% of 300,000 active;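 active = more than half of replicate wells show activity change below -50%, luminescence cut by over half; inconclusive = some wells, but at most half, below -50%; inactive = no replicate well below -50%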;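 also: luciferase reports HSF-1 transcriptional activity via heat shock element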
TWEAK-Fn14 inh – inhibitors of TWEAK-Fn14 interaction signaling | TWEAK-stimulated Fn14 reporter cells, luciferase luminescence, 8 h | inhibition, % at 10 µM | 2% of 360,000 active; in the data active = inhibition above about 50%
HSF-1 act – increases HSF-1 driven luciferase reporter signal | 1.7% of 300,000 active | NIH3T3-HGL HSF-1 luciferase reporter, MG132, 8 h; 100% = twice DMSO control signal | activation, % at 9 µM;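 active = mean replicate activation of at least 50% with a set share of replicates each reaching 50%; inconclusive = only one of those two conditions met; inactive = mean below 50% and too few replicates reaching it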
HSP90 refold inh – HSP90 refolding inhibition in rabbit reticulocyte lysate | luciferase refolding luminescence, 3 h | inhibition, % at 5.6 µM | 0.91% of 290,000 active | AID 1789;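 active = inhibition above the screen-wide mean plus 3 SD, computed separately per campaign, cut at about 16% in these data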;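 also: inhibitors lower the luminescence because luciferase stays unfolded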
EBV LMP1 NFkB – reduces LMP1-driven NF-kappaB luciferase signal | LMP1-induced NF-kappaB luciferase reporter cells, luminescence | inhibition, % at 12.5 µM | 0.69% of 350,000 active; in the data active = inhibition above about 41%; inconclusive = no clear call, values can overlap the other calls
Numbers stand for hits; - = inactive; ? = inconclusive; . = no result shown.

SMILES	TROY NFkB inh	HSF1 inhib	TWEAK-Fn14 inh	HSF-1 act	HSP90 refold inh	EBV LMP1 NFkB
O=C(OCn1ncc(Cl)c(Cl)c1=O)c1ccccc1Cl	73	-95	104	-	-	86
CCc1ccccc1NC(=O)CCS(=O)(=O)c1ccc(Br)cc1	-	-	70	-	-	-
CNC(=O)c1cccc(NC(=O)c2cc(-c3ccccc3)nc3c2cnn3C(C)C)c1	-	.	-	.	.	-
S=C(N/N=C/c1ccccc1Cl)Nc1ccccc1	-	-	-	72	-	-
CC(C)C[C@H]1CNC(=S)N1CC1CCCN1C[C@H](Cc1ccccc1)N1C[C@H](Cc2ccc(O)cc2)N(CC2CCCCCC2)C1=S (stereo not given in full)	-	.	-	.	.	-
O=C1/C(=C\c2ccc(Br)o2)Cc2ccccc21	-	-	-	59	-	-
O=C(/C=C\Nc1ccc2c(c1)OCO2)c1ccc(Cl)s1	-	-	53	-	-	-
O=S(=O)(c1ccccc1)N1CCN(Cc2c(O)ccc3ccccc23)CC1	-	.	-	.	.	-
Cc1[nH]c2ccccc2c1C(=O)Cn1c(=O)oc2ccccc21	-	-	-	76	-	-
C#CCOCCOCCOCCNc1nc(N2CCN(C(=O)CCCCCCCCCCNC(=O)Cn3cc(CCCCCN)nn3)CC2)nc(N2CCN(C(=O)CCCCCCCCCCNC(=O)[C@@H]([C@H](C)O)n3cc(C)nn3)CC2)n1	-	.	-	.	.	-
CC(=O)N1CCc2cc(NC(=O)C3(C)CCN3Cc3ccccc3OC(F)F)ccc21 (stereo not given)	-	.	-	.	.	.
O=C(Nc1ccnn1C1CCN(C(=O)c2cccnc2)CC1)c1cccc(F)c1	-	.	-	.	.	-
COC(=O)c1cc(OC)c(OC)cc1NC(=S)NC(=O)c1ccco1	-	-	74	73	-	-
CC(C)(C)C(=O)N1CCN(CCN2C(=O)c3cccc4cccc(c34)C2=O)CC1	-	-53	-	-	-	-
CC1=C(C#N)C(c2ccc(O)cc2)C2=C(CC(C)(C)CC2=O)N1 (stereo not given)	-	-	-	-	-	-
CCOc1cccc(/C=N/Nc2ccc(S(=O)(=O)N(CC)CC)cn2)c1O	-	-	-	-	-	57
C(/C=C/c1ccccn1)=C\c1ccccc1	-	-	-	60.9	.	-
COc1ccc(NC(=S)c2ccc3ccccc3n2)cc1	-	-	-	-	-	-
COC(=O)c1ccc2c(c1)C(C)(C)C(/C=C/c1ccc(OC)c(OC)c1OC)=[N+]2C	-	-	-	-	-	-
CN(C)S(=O)(=O)c1ccc(NC(=O)CSc2nc3ccccc3n2-c2ccccc2)cc1	-	-	-	-	-	-
COc1cc(/C=C2\COC/C(=C\c3cc(OC)c(OC)c(OC)c3)C2=O)cc(OC)c1OC	77.6	-92.5	101.8	-	-	91.4
CCc1nc2c(sc3nc4c(cc32)COC(C)(C)C4)c(=O)n1Cc1ccco1	-	-	-	?	-	-
COc1cccc(NC(=O)Cn2c(=O)oc3cc(S(=O)(=O)N4CCCC4)ccc32)c1	-	-56.3	-	-	-	-
CCOC(=O)CSc1nc2sc3c(c2c(=O)n1-c1ccccc1)CCN(C(C)C)C3	-	-	84	-	-	-
COc1cc(NC(=O)C2=C(N3CCOCC3)/C(=C\c3ccc(Cl)cc3Cl)CC2)cc(OC)c1OC	-	-	51.6	-	-	-
SMILES	TROY NFkB inh	HSF1 inhib	TWEAK-Fn14 inh	HSF-1 act	HSP90 refold inh	EBV LMP1 NFkB
O=C(NC1CCCC1)C(c1ccncc1)N(Cc1ccco1)C(=O)c1ccc(-c2ccccc2)[nH]1 (stereo not given)	-	-	-	122	-	-
Cc1ccc(NC(=O)/C=C/c2ccc(S(=O)(=O)N3CCOCC3)cc2)cc1S(=O)(=O)N(C)C	53	.	68	.	.	-
Cc1ccc(-c2nc3c(Cl)cc(C(F)(F)F)cn3c2Cc2ccsc2)cc1	-	.	-	.	.	.
CSc1ncnc2c1ncn2CCCNCc1ccc2c(c1)OCO2	-	.	-	.	.	-
O=C(C1COc2ccccc2O1)N1CCN(Cc2ccc3c(c2)OCO3)CC1 (stereo not given)	-	-	-	-	-	-
O=C(Nc1ccc(C(O)(C(F)(F)F)C(F)(F)F)cc1)c1ccc(Cl)c([N+](=O)[O-])c1	50.4	-	62.5	-	-	-
COc1ccc(CNc2nc3ccccc3n2CCN2CCCCC2)c(OC)c1	-	-	-	73.5	-	-
CC(O)c1cccc(NC(=O)CC(c2ccccc2)c2ccccc2)c1 (stereo not given)	-	-	86	-	-	-
COc1ccc(-c2cc3ccc(OCC(C)=O)cc3oc2=O)cc1OC	-	-	-	-	-	-
CCOC(=O)C(=CNc1ccc(-c2ccco2)c(Cl)c1)C(=O)OCC	-	-	-	-	-	47
CCc1noc(C)c1C(=O)N(C)CC(=O)Nc1cccc(OC)c1	-	.	-	.	.	68
O=C(OC1CC2CC1[C@H]1CCCCN1C2=O)N1CCN(C(=O)c2ccccc2)CC1 (stereo not given in full)	-	.	-	.	.	.
O=C(Nc1ccccc1)c1cc(C2CCCN(C(=O)CCc3ccccc3)C2)on1 (stereo not given)	-	.	-	.	.	.
Cc1c(C(=O)Oc2cccc3ccccc23)cnn1-c1ccccc1	82	-	73	-	-	-
CC(C)N1CCN(c2ccc(OC[C@H]3CO[C@](Cn4cncn4)(c4ccc(Cl)cc4Cl)O3)cc2)CC1	-	.	-	.	.	56.3
O=C(O)c1ccc(N/N=C/c2cccc(F)c2)cc1	-	-	59	-	-	-
CCc1ccc(/C=C2\Oc3cc(OC(=O)N4CCOCC4)ccc3C2=O)cc1	-	-75.8	-	-	-	-
Cc1ccc2nsnc2c1NS(=O)(=O)c1c(C)ccc2nsnc12	-	-	-	-	-	-
CCOc1cc(C(=O)NCc2ccncc2)cc(OCC)c1OCC	-	-	-	-	-	-
Cc1ccccc1SCC(=O)Nc1cc(C(F)(F)F)ccc1N1CCOCC1	-	-	-	-	.	-
O=c1c2ccccc2nnn1COc1ccc(F)cc1Cl	-	-	-	83.7	-	-
CCOCCCNC(=O)Cn1cnc2c(cnn2-c2ccc(C)c(C)c2)c1=O	-	-	108.0	-	-	-
Cc1ccc(/C=[N+](\[O-])c2ccc(N(C)C)cc2)c2nsnc12	-	-57.0	56.7	-	-	-
COc1ccc(C2=NO[C@@H]3C(=O)N(c4ccc5c(c4)OCCO5)C(=O)[C@H]23)cc1OC	69.1	-	80.8	-	-	-
COCCNC(=O)C1(C)CCN(Cc2noc(-c3c(C)noc3C)n2)C1 (stereo not given)	-	.	-	.	.	.
SMILES	TROY NFkB inh	HSF1 inhib	TWEAK-Fn14 inh	HSF-1 act	HSP90 refold inh	EBV LMP1 NFkB
CCN(CC)CCN1C(=O)c2ccccc2NC1c1ccc(N(C)C)cc1 (stereo not given)	-	-	68	-	-	-
CN(Cc1cn(C)nc1-c1ccc(Oc2ccccc2)cc1)Cc1cnc2ccccn12	-	-	77.1	-	-	-
O=C1NC(=O)/C(=C/c2cccc([N+](=O)[O-])c2)N1	-	-	-	-	-	-
CCCCOC(=O)c1[nH]c2c(c1C)C(=O)CC(c1cc(OC)c(OC)c(OC)c1)C2 (stereo not given)	-	-	72.7	-	-	-
CCOC(=O)C1CCCN(C(=O)Cc2ccc(OC)c(OC)c2)CC1 (stereo not given)	-	.	-	.	.	.
COc1ccc(CCNC(=O)CSc2nc3ccsc3c(=O)n2Cc2ccccn2)cc1OC	-	.	-	.	.	-
CCCCCCN1CCN(C2CN(C3CCCCC3)S(=O)(=O)C2)CC1 (stereo not given)	-	.	-	.	.	.
COc1ccc(C(=O)Oc2c(C)occc2=O)cc1OC	-	-	-	-	-	-
Cc1nc2c(OCc3ccc(Cl)cc3)cccn2c1N(C)C(=O)CCC1CCCC1	-	.	-	.	.	.
Cc1c(C(=O)Nc2ccc3c(c2)CCC3)cccc1[N+](=O)[O-]	-	-	-	57	-	-
